Inhibition data for 19 molecules are collected here from ChEMBL document CHEMBL4296182, “CO-ADD screening of NIH NCI Diversity Set V”.

One experiment has as its system Staphylococcus aureus. The experiment can be described thus: Antibacterial activity against Staphylococcus aureus MRSA ATCC 43300 (CO-ADD:GP_020); MIC in CAMBH media using NBS plates, by Resazurin F(560/590). To be noted: Concentration 20 uM, ASSAY_TEST Inhibition of Bacterial Growth, detection method Resazurin, Fluorescence (ex560/em590), MEDIA CAMHB, plate type 384well, CORNING #3640, time 18 hr. The format is functional.

A further experiment deals with Acinetobacter baumannii. The experiment can be described thus: Antibacterial activity against Acinetobacter baumannii ATCC 19606 (CO-ADD:GN_034); MIC in CAMBH media using NBS plates, by Resazurin F(560/590). The format is functional. To be noted: Concentration 20 uM, ASSAY_TEST Inhibition of Bacterial Growth, detection method Resazurin, Fluorescence (ex560/em590), MEDIA CAMHB, plate type 384well, CORNING #3640, time 18 hr. (Alamar Blue is a resazurin reagent that responds to reducing activity.)

For a further experiment, the system named is Escherichia coli. The experiment is described as follows: Antibacterial activity against Escherichia coli ATCC 25922 (CO-ADD:GN_001); MIC in CAMBH media using NBS plates, by Resazurin F(560/590). The format is functional. Particulars: Concentration 20 uM, ASSAY_TEST Inhibition of Bacterial Growth, detection method Resazurin, Fluorescence (ex560/em590), MEDIA CAMHB, plate type 384well, CORNING #3640, time 18 hr.

In another experiment the test system is Klebsiella pneumoniae. Particulars: Concentration 20 uM; ASSAY_TEST Inhibition of Bacterial Growth; detection method Absorption (OD600); MEDIA CAMHB; plate type 384well; NBS; CORNING #3640; time 18 hr.
The test system of another experiment is Candida albicans. Particulars: 20 µM.
Another experiment deals with Cryptococcus neoformans. To be noted: Concentration 20 uM; ASSAY_TEST Inhibition of Fungal Growth; detection method Resazurin; Absorption (OD600-OD570); plate type 384well; NBS; CORNING #3640.

One may read the Inhibition as the change of the read-out against control, counted positive when it falls.

SMILES strings stand for the structures. For part of these data: Potency and affinity values are given separately.

Take `CC1=NCC(C)c2ccccc21` (centres undefined): the Inhibition is 18.64% with Staphylococcus aureus; -4.26% in the experiment with Acinetobacter baumannii; 9.51% in the experiment with Escherichia coli; 8.39% in the experiment with Klebsiella pneumoniae; -2.04% in the experiment on Candida albicans; -2.64% with Cryptococcus neoformans.

As for `N=C(NOC(=O)c1ccccc1)C(Cc1ccccc1)C(=O)NOC(=O)c1ccccc1` (centres undefined), the Inhibition in the experiment with Staphylococcus aureus is 11.08%; with Acinetobacter baumannii it was -11.45%; in the experiment on Escherichia coli, 18.34%; in the experiment on Klebsiella pneumoniae, 10.4%; in the experiment on Candida albicans, 7.02%; in the experiment with Cryptococcus neoformans it was -11.11%.

On to `NC(=O)c1ccc2c(c1)S(=O)(=O)c1ccccc1C2=O`, for which the Inhibition with Staphylococcus aureus is 12.96%; in the experiment with Acinetobacter baumannii, -8.12%; with Escherichia coli, -3.77%; in the experiment on Klebsiella pneumoniae, 24.13%; in the experiment on Candida albicans it was 1.19%; in the experiment with Cryptococcus neoformans, -8.66%.

Regarding `CCOC(=O)Cc1csc2nc(-c3ccccc3)nn12`, the Inhibition in the experiment with Staphylococcus aureus was -0.44%; with Acinetobacter baumannii, -7.19%; in the experiment on Escherichia coli, 5.98%; with Klebsiella pneumoniae it was -2.91%; in the experiment on Candida albicans, 3.06%; in the experiment with Cryptococcus neoformans, -9.7%.

For `O=C(Nc1ccc(Nc2ccncc2)cc1)c1ccc([N+](=O)[O-])cc1`, the Inhibition with Staphylococcus aureus was -5.06%; with Acinetobacter baumannii, 12.27%; in the experiment with Escherichia coli, 7.64%; in the experiment on Klebsiella pneumoniae, 10.28%; with Candida albicans, 3.08%; in the experiment on Cryptococcus neoformans it was -7.15%.

Consider `O=C(Nc1ccc(Nc2ccccc2)cc1)Nc1ccccc1Cl`, for which the Inhibition was -2.92% in the experiment on Staphylococcus aureus; 1.03% with Acinetobacter baumannii; 8.7% with Escherichia coli; 12.39% in the experiment on Klebsiella pneumoniae; 2.75% with Candida albicans; -5.44% in the experiment with Cryptococcus neoformans.

On to `CC(=O)Oc1ccc(OC(C)=O)c2c1CC1(C)OC1(C)C2` (centres undefined), for which the Inhibition with Staphylococcus aureus was 13.73%; in the experiment with Acinetobacter baumannii it was 5.72%; with Escherichia coli, 3.36%; in the experiment on Klebsiella pneumoniae, 9.63%; with Candida albicans, -0.12%; in the experiment on Cryptococcus neoformans, -11.66%.

Take `Cn1c(=O)c2c(nc(Cc3ccccc3)n2C)n(C)c1=O`: the Inhibition with Staphylococcus aureus was 3.97%; with Acinetobacter baumannii it was 12.97%; with Escherichia coli, -5.53%; with Klebsiella pneumoniae, 15.33%; in the experiment with Candida albicans it was 4.11%; in the experiment on Cryptococcus neoformans it was -7.23%.

As for `COc1cc2c(=O)n3c4c(cccc4c2cc1OC)CC3`, the Inhibition in the experiment with Staphylococcus aureus is 9.4%; with Acinetobacter baumannii, -8.34%; in the experiment on Escherichia coli, 13.88%; in the experiment on Klebsiella pneumoniae, 1.26%; with Candida albicans it was 1.37%; in the experiment with Cryptococcus neoformans, -14.32%.

Consider `Cn1c(=O)c2c(nc(OCCc3ccccc3)n2C)n(C)c1=O`, for which the Inhibition in the experiment on Staphylococcus aureus is 6.63%; in the experiment with Acinetobacter baumannii it was -9.02%; in the experiment on Escherichia coli, 8.83%; in the experiment with Klebsiella pneumoniae, 12.12%; in the experiment with Candida albicans, 3.96%; with Cryptococcus neoformans, -6.56%.

For the molecule `[O-]/[N+](=C\c1ccccc1)CC1(O)CCCCC1`, the Inhibition worked out at 12.91% with Staphylococcus aureus; 10.28% with Acinetobacter baumannii; 21.78% with Escherichia coli; 2.39% in the experiment with Klebsiella pneumoniae; 5.54% in the experiment with Candida albicans; 9.39% in the experiment with Cryptococcus neoformans.

Regarding `CN1CCc2ccccc2C1Cc1ccccc1NC(=O)c1sc2ccccc2c1Cl` (centres undefined), the Inhibition in the experiment on Staphylococcus aureus is 1.84%; with Acinetobacter baumannii, -6.84%; in the experiment with Escherichia coli, 0.33%; with Klebsiella pneumoniae, 11.11%; in the experiment with Candida albicans, 2.39%; with Cryptococcus neoformans, -3.5%.

In the case of `ClCC(CNCc1ccccc1)c1ccccc1` (centres undefined), the Inhibition is 7.68% in the experiment on Staphylococcus aureus; 11.29% in the experiment on Acinetobacter baumannii; 0.62% with Escherichia coli; 19.58% in the experiment on Klebsiella pneumoniae; 5.41% with Candida albicans; -7.48% with Cryptococcus neoformans.

As for `CCOC(=O)Nc1cc2c(c(N)n1)N=C(c1ccccc1)CN2`, the Inhibition was 13.64% with Staphylococcus aureus; 2.33% with Acinetobacter baumannii; 8.87% in the experiment with Escherichia coli; 5.47% in the experiment on Klebsiella pneumoniae; 5.55% with Candida albicans; -8.89% in the experiment on Cryptococcus neoformans.

As to `O=C(CN1CCCC1)Nc1nc(-c2ccc(Cl)cc2)cs1`, the Inhibition in the experiment with Staphylococcus aureus is -2.74%; in the experiment with Acinetobacter baumannii, 10.5%; in the experiment with Escherichia coli it was -10.54%; with Klebsiella pneumoniae, 13.35%; in the experiment with Candida albicans, 4.21%; with Cryptococcus neoformans, -1.35%.

In the case of `O=c1cc(-c2ccccc2)oc2ccc(O)cc12` [6-HYDROXYFLAVONE], the Inhibition in the experiment with Staphylococcus aureus is -4.33%; in the experiment on Acinetobacter baumannii, -2.45%; with Escherichia coli it was -5.6%; in the experiment on Klebsiella pneumoniae, 8.45%; in the experiment on Candida albicans, 7.78%; with Cryptococcus neoformans, -10.88%.

In the case of `Cn1cnc([N+](=O)[O-])c1Sc1nnc(-c2cccnc2)n1C`, the Inhibition with Staphylococcus aureus is 12.02%; with Acinetobacter baumannii it was 15.57%; with Escherichia coli, -1.31%; in the experiment on Klebsiella pneumoniae it was 17.06%; in the experiment with Candida albicans, 6.51%; in the experiment on Cryptococcus neoformans, -6.62%.

Consider `NS(=O)(=O)c1cc2c(cc1Cl)NC(Cc1ccccc1)NS2(=O)=O` (centres undefined) [BENZYLHYDROCHLOROTHIAZIDE], for which the Inhibition with Staphylococcus aureus was 8.57%; with Acinetobacter baumannii, 4.78%; with Escherichia coli, 13.54%; in the experiment with Klebsiella pneumoniae, 17.47%; in the experiment on Candida albicans, 3.24%; in the experiment on Cryptococcus neoformans, -10.94%.

Take `Cc1nc([C@H]2CC[C@H]3[C@@H]4CCC5=CC(=O)CC[C@]5(C)[C@H]4CC[C@]23C)cs1`: the Inhibition in the experiment on Staphylococcus aureus is 4.31%; in the experiment on Acinetobacter baumannii it was 15.21%; in the experiment with Escherichia coli, 6.81%; in the experiment on Klebsiella pneumoniae, 9.22%; with Candida albicans, 2.4%; in the experiment on Cryptococcus neoformans, -7.32%.
